Activity calls are given as the source filed them. Rule for the calls: active = hit-call score of the fitted dose curve at least 0.9, where 1 is the maximum; inactive = score below 0.9.

Sequence of Nuclear factor erythroid 2-related factor 2 (Homo sapiens) (Q16236 whole entry, looked up): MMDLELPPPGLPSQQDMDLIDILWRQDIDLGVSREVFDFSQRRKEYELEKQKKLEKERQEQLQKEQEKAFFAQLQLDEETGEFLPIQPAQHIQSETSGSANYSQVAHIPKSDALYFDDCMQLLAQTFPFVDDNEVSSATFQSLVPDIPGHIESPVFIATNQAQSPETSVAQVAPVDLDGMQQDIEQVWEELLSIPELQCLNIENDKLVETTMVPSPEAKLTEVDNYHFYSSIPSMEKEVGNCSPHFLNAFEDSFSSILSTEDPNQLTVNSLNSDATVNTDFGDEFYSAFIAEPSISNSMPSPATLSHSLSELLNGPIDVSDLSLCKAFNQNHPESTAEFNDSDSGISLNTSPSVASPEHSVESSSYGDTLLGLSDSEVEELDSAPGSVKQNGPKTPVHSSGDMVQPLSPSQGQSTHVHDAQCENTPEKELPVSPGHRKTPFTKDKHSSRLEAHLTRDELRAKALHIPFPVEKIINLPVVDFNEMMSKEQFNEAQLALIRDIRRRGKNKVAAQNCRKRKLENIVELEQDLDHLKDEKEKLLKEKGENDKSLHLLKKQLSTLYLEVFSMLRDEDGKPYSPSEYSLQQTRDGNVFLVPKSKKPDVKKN

Read-out in one assay: solute carrier (SLC22A1), SLC22A1 (gene 6580)
As to the kind of experiment: LTEA_HepaRG_SLC22A1: Life Technologies and Expression Analysis (LTEA) Assay for solute carrier (SLC22A1) using HepaRG (AID 2283524).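 For AC50: differentiated human HepaRG liver cells in serum-free induction medium; TaqMan qRT-PCR normalized to ACTB GAPDH and POLR2A housekeeping genes.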 The conditions noted are these: mRNA level, 48 h; actives raise or lower the signal. Put shortly:
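Transcript level of SLC22A1 quantified by qRT-PCR (normalized to three housekeeping genes) after 48 h chemical exposure of HepaRG cells, eight concentrations up to 100 µM, half-log steps, 0.5% DMSO vehicle. Gain or loss relative to DMSO fitted bidirectionally.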
Broadly, the AC50 is the concentration at which the activity in the assay is half-maximal. Turning to `CN(C)C(=O)NC1(c2ccccc2)CCN(CC[C@@]2(c3ccc(F)c(F)c3)CN(C(=O)c3ccccc3)CCO2)CC1`, the AC50 is 9.33 µM (active).
Still for that read-out and setting: the same measure for `CCCCCCCCCCCCCCOS(=O)(=O)O`: 80.6 µM (active).
On to `CC(=O)CC(c1ccccc1)c1c(O)c2ccccc2oc1=O` (centres undefined), for which the call was inactive.
Still for that read-out and setting: the same measure for `NC1CCCCC1`: “inactive”.

Read-out in a further assay: Pyruvate Dehydrogenase Kinase 4 (PDK4), PDK4 (gene 5166)
As to the kind of experiment: LTEA_HepaRG_PDK4: Life Technologies and Expression Analysis (LTEA) Assay for Pyruvate Dehydrogenase Kinase 4 (PDK4) using HepaRG (AID 2283525). The note with it: mRNA level, 48 h; actives raise or lower the signal. The method in brief:
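Readout is qRT-PCR of PDK4 transcript, normalized to three housekeeping genes, with bidirectional fitting against 0.5% DMSO vehicle. Differentiated HepaRG cells were treated 48 h in serum-free induction medium, duplicate wells, eight-point half-log series topping at 100 uM.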
Consider `S=c1[nH]c2ccccc2s1`, for which the compound was called inactive.
Consider `Oc1ccccc1O`, for which the result was inactive.
In the case of `CCCC[C@H]1CN(CC2CCOCC2)C(=O)OC12CCN(C1(C)CCN(C(=O)c3c(C)ncnc3C)CC1)CC2`, the compound was called inactive.
Turning to `O=C(Oc1ccccc1)c1cccc(C(=O)Oc2ccccc2)c1`, the compound was called inactive.
Take `O=C(NS(=O)(=O)/C=C/c1cccs1)c1ccc(F)cc1Br`: the result was inactive.
Regarding `Nc1nc(=S)c2[nH]cnc2[nH]1`, the call was inactive.
In the case of `CCCCCCCCCC[N+](C)(C)[O-]`, the compound was classed as inactive.
`C/C=C/C=C/C(=O)O`: the outcome was inactive.
Consider `CC(C)c1cccc(C(C)C)c1NC(=O)NS(=O)(=O)c1cc(C(C)(C)O)co1`, for which the result was inactive.
Turning to `O=Cc1ccccc1C=O`, the compound was called inactive.
For the compound `Cc1cn([C@H]2C=C[C@@H](CO)O2)c(=O)[nH]c1=O`, the outcome was inactive.
With `CC(C)NCC(O)c1ccc(O)c(O)c1` (centres undefined), the compound was called inactive.
Regarding `CC(=O)O`, the compound was called inactive.
Turning to `CN(C)C(=O)NC1(c2ccccc2)CCN(CC[C@@]2(c3ccc(F)c(F)c3)CN(C(=O)c3ccccc3)CCO2)CC1`, the AC50 is 21.1 µM (active).
With `CCCCCCCCCCCCCCOS(=O)(=O)O`, the AC50 is 49.6 µM (active).
Consider `CC(=O)CC(c1ccccc1)c1c(O)c2ccccc2oc1=O` (centres undefined), for which the compound was classed as inactive.

Read-out in a further assay: NAD(P)H dehydrogenase [quinone] 1 (NQO1), NQO1 (gene 1728)
As to the kind of experiment: LTEA_HepaRG_NQO1: Life Technologies and Expression Analysis (LTEA) Assay for NAD(P)H dehydrogenase [quinone] 1 (NQO1) using HepaRG (AID 2283526). The note with it: mRNA level, 48 h; actives raise or lower the signal. Put shortly: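 qRT-PCR read-out (Fluidigm TaqMan), normalized to three housekeeping genes, after 48 h chemical exposure of HepaRG cells. Concentrations: eight points, top 100 uM, half-log steps, 0.5% DMSO vehicle. Gain or loss of signal fitted relative to DMSO.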
Take `S=c1[nH]c2ccccc2s1`: the compound was called inactive.
As to `Oc1ccccc1O`, the compound was classed as inactive.
For the compound `CCc1cc(C2=C(C(=O)O)N(c3ccccc3C(F)(F)F)S(=O)(=O)c3ccccc32)cc2c1OCO2`, the call was inactive.
Still for that read-out and setting: then `CC(C)(C)c1ccccc1`, with “inactive”; and `COc1ccc(C(=O)Nc2nc3ccccc3c(NCc3ccccc3)c2C#N)cc1`, with “inactive”; and `CCCC[C@H]1CN(CC2CCOCC2)C(=O)OC12CCN(C1(C)CCN(C(=O)c3c(C)ncnc3C)CC1)CC2`, with “inactive”.
For the compound `O=C1NC(=O)C(c2ccccc2)(c2ccccc2)N1`, the result was inactive.
As to `CCc1nc(N)nc(N)c1-c1ccc(Cl)cc1`, the compound was classed as inactive.
With `O=C1O[C@H]([C@H](O)CO)C(O)=C1O`, the compound was classed as inactive.
For `O=C(Oc1ccccc1)c1cccc(C(=O)Oc2ccccc2)c1`, the compound was classed as inactive.
Turning to `O=C(NS(=O)(=O)/C=C/c1cccs1)c1ccc(F)cc1Br`, the call was inactive.
The same measure, in the same setting: then `Nc1nc(=S)c2[nH]cnc2[nH]1`, with “inactive”; and `CC(N)=O`, with “inactive”.
In the case of `COC(=O)[C@H]1[C@H]2C[C@@H]3c4[nH]c5cc(OC)ccc5c4CCN3C[C@H]2C[C@@H](OC(=O)c2cc(OC)c(OC)c(OC)c2)[C@@H]1OC`, the call was inactive.
Regarding `CCCCCCCCCC[N+](C)(C)[O-]`, the result was inactive.
In the case of `CC(COCC(C)OC(=O)c1ccccc1)OC(=O)c1ccccc1` (centres undefined), the call was inactive.
For `C/C=C/C=C/C(=O)O`, the call was inactive.
For `CC(C)c1cccc(C(C)C)c1NC(=O)NS(=O)(=O)c1cc(C(C)(C)O)co1`, the outcome was inactive.
Take `NC(=Nc1ccccc1)Nc1ccccc1`: the result was inactive.
Consider `CC(C)(O)c1ccc(CNC(=O)c2cccnc2Oc2ccc(F)cc2)cc1`, for which the call was inactive.
As for `O=Cc1ccccc1C=O`, the compound was called inactive.
Same read-out and setting: the same measure for `Cc1cn([C@H]2C=C[C@@H](CO)O2)c(=O)[nH]c1=O`: “inactive”; for `O=C1c2c(O)cccc2Cc2cccc(O)c21`: “inactive”.
With `CC(C)NCC(O)c1ccc(O)c(O)c1` (centres undefined), the compound was classed as inactive.
On to `CC(=O)O`, for which the compound was called inactive.
As to `COc1ccc(OC(F)(F)F)cc1CN[C@H]1CCCN[C@H]1c1ccccc1`, the outcome was inactive.
`CN(C)C(=O)NC1(c2ccccc2)CCN(CC[C@@]2(c3ccc(F)c(F)c3)CN(C(=O)c3ccccc3)CCO2)CC1`: the result was inactive.
Turning to `CCCCCCCCCCCCCCOS(=O)(=O)O`, the compound was classed as inactive.
Turning to `NC1CCCCC1`, the outcome was inactive.

Read-out in a further assay: Nuclear factor erythroid 2-related factor 2 (Homo sapiens) (UniProt Q16236)
The assay is described as follows: LTEA_HepaRG_NFE2L2: Life Technologies and Expression Analysis (LTEA) Assay for Nuclear factor erythroid 2-related factor 2 (NFE2L2) Transcription Factor using HepaRG (AID 2283527).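 For outcome: TaqMan qRT-PCR transcript level normalised to ACTB GAPDH and POLR2A housekeeping genes.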 The note with it: mRNA level, 48 h; actives raise or lower the signal. The method in brief: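 NFE2L2 transcript level was read by qRT-PCR (housekeeping ACTB/GAPDH/POLR2A normalisation) after 48 h chemical treatment of HepaRG in serum-free induction medium. Duplicate 8-point half-log curves, top 100 uM, 0.5% DMSO vehicle; up- or down-regulation fitted against vehicle.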
In the case of `S=c1[nH]c2ccccc2s1`, the compound was classed as inactive.
As to `Oc1ccccc1O`, the compound was classed as inactive.
For `CCc1cc(C2=C(C(=O)O)N(c3ccccc3C(F)(F)F)S(=O)(=O)c3ccccc32)cc2c1OCO2`, the AC50 was 50 µM (active).
Take `CC(C)(C)c1ccccc1`: the compound was classed as inactive.
As to `COc1ccc(C(=O)Nc2nc3ccccc3c(NCc3ccccc3)c2C#N)cc1`, the AC50 was 20.9 µM (active).
As to `CCCC[C@H]1CN(CC2CCOCC2)C(=O)OC12CCN(C1(C)CCN(C(=O)c3c(C)ncnc3C)CC1)CC2`, the outcome was inactive.
Still for that read-out and setting: then `O=C1NC(=O)C(c2ccccc2)(c2ccccc2)N1`, with “inactive”.
Regarding `CCc1nc(N)nc(N)c1-c1ccc(Cl)cc1`, the compound was classed as inactive.
On the same count and under the same terms, then `O=C1O[C@H]([C@H](O)CO)C(O)=C1O`, with “inactive”; and `O=C(Oc1ccccc1)c1cccc(C(=O)Oc2ccccc2)c1`, with “inactive”; and `O=C(NS(=O)(=O)/C=C/c1cccs1)c1ccc(F)cc1Br`, with “inactive”.
On to `Nc1nc(=S)c2[nH]cnc2[nH]1`, for which the AC50 is 26.6 µM (active).
For the compound `CC(N)=O`, the outcome was inactive.
With `COC(=O)[C@H]1[C@H]2C[C@@H]3c4[nH]c5cc(OC)ccc5c4CCN3C[C@H]2C[C@@H](OC(=O)c2cc(OC)c(OC)c(OC)c2)[C@@H]1OC`, the half-maximal activity concentration (AC50) was 42.2 µM (active).
`CCCCCCCCCC[N+](C)(C)[O-]`: the compound was classed as inactive.
On to `CC(COCC(C)OC(=O)c1ccccc1)OC(=O)c1ccccc1` (centres undefined), for which the compound was called inactive.
The same measure, in the same setting: then `C/C=C/C=C/C(=O)O`, with “inactive”.
With `CC(C)c1cccc(C(C)C)c1NC(=O)NS(=O)(=O)c1cc(C(C)(C)O)co1`, the outcome was inactive.
Same read-out and setting: then `NC(=Nc1ccccc1)Nc1ccccc1`, with “inactive”.
With `CC(C)(O)c1ccc(CNC(=O)c2cccnc2Oc2ccc(F)cc2)cc1`, the outcome was inactive.
On to `O=Cc1ccccc1C=O`, for which the call was inactive.
Still for that read-out and setting: then `Cc1cn([C@H]2C=C[C@@H](CO)O2)c(=O)[nH]c1=O`, with “inactive”.
As to `O=C1c2c(O)cccc2Cc2cccc(O)c21`, the compound was classed as inactive.
As for `CC(C)NCC(O)c1ccc(O)c(O)c1` (centres undefined), the AC50 is 0.2 µM (active).
On to `CC(=O)O`, for which the compound was called inactive.
`COc1ccc(OC(F)(F)F)cc1CN[C@H]1CCCN[C@H]1c1ccccc1`: the AC50 is 14.7 µM (active).
`CN(C)C(=O)NC1(c2ccccc2)CCN(CC[C@@]2(c3ccc(F)c(F)c3)CN(C(=O)c3ccccc3)CCO2)CC1`: the outcome was inactive.
On to `CCCCCCCCCCCCCCOS(=O)(=O)O`, for which the result was inactive.
Turning to `CC(=O)CC(c1ccccc1)c1c(O)c2ccccc2oc1=O` (centres undefined), the outcome was inactive.
On to `NC1CCCCC1`, for which the compound was classed as inactive.

For the origin of these results see PubChem BioAssay (EPA / NIEHS).
